Assay results as given in the supplement of paper PMC10849652.
Of roughly 7,900 targets only a part is listed; those with a hit were picked by preference. About 0.6% of all pairs of compound and target were hits. Unmarked numbers belong to inactive results.

What was measured:
Experiment in all cases: log2 fold change, soluble protein after heating vs DMSO (PISA); higher = thermal stabilisation; K562 cells, 10 uM, 30 min; active = over 0.2 and 3.5 SD of the protein, either way, in both replicates (recomputed)
[1] = compound: CS(=O)(=O)c1ccc(-c2cnc(N)c(C(=O)Nc3ccccc3)n2)cc1
How it was run: (§1)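 K562 cells at 2×10^6 cells/mL were treated for 30 min with 10 μM compound, and aliquots were heated for 3 min over 48°C-58°C before pooling. Extraction used PBS with 0.5% NP-40 at 4°C, and soluble protein was the supernatant after 21,000xg for 90 min, measured by TMTpro 16plex LC-MS/MS with channel sums equalised. Thermal stability values, relative to control samples and from duplicates, are log2 fold changes.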

[2] = compound: C[C@@H](Oc1cc(-c2cnn(C3CCNCC3)c2)cnc1N)c1c(Cl)ccc(F)c1Cl [crizotinib]
How it was run: as §1

[3] = compound: C[C@@H]1COCCN1C2=NC(=NC(=C2)C3(CC3)S(=O)(=O)C)C4=C5C=CNC5=CC=C4
How it was run: as §1

[4] = compound: C[C@H](C1=CC=C(C=C1)C(=O)NC2=C3C=CNC3=NC=C2)N
How it was run: as §1

[5] = compound: C[C@H](Nc1ncnc2nc[nH]c12)c1cc2cccc(Cl)c2c(=O)n1-c1ccccc1 [duvelisib]
How it was run: as §1

[6] = compound: Cc1cc(Nc2cc(CN3CCOCC3)c3nc(C)c(Cc4ccc(Cl)cc4F)n3n2)n[nH]1 [gandotinib]
How it was run: as §1

[7] = compound: Cc1cc(Nc2cc(N3CCN(C)CC3)nc(Sc3ccc(NC(=O)C4CC4)cc3)n2)n[nH]1 [tozasertib]
How it was run: as §1

[8] = compound: Cc1cc(SCc2sc(-c3ccc(C(F)(F)F)cc3)nc2C)ccc1OCC(=O)O
How it was run: as §1

[9] = compound: Cc1ccc(-n2nc(C(C)(C)C)cc2NC(=O)Nc2ccc(OCCN3CCOCC3)c3ccccc23)cc1 [doramapimod]
How it was run: as §1

[10] = compound: Cc1ccc(C(=O)N(CCCN)[C@@H](c2nc3cc(Cl)ccc3c(=O)n2Cc2ccccc2)C(C)C)cc1 [ispinesib]
How it was run: as §1

Sequence of UniProt Q9HAN9 (Q9HAN9 whole entry, looked up): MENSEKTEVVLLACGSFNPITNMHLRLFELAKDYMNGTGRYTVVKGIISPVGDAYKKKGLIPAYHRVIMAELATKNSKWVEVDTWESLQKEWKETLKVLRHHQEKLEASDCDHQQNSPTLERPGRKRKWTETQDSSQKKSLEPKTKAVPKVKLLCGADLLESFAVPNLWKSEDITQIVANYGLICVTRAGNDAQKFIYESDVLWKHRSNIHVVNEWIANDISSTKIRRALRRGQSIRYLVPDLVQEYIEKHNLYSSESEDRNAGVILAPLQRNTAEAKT
Sequence of UniProt P11586 (P11586 whole entry, looked up): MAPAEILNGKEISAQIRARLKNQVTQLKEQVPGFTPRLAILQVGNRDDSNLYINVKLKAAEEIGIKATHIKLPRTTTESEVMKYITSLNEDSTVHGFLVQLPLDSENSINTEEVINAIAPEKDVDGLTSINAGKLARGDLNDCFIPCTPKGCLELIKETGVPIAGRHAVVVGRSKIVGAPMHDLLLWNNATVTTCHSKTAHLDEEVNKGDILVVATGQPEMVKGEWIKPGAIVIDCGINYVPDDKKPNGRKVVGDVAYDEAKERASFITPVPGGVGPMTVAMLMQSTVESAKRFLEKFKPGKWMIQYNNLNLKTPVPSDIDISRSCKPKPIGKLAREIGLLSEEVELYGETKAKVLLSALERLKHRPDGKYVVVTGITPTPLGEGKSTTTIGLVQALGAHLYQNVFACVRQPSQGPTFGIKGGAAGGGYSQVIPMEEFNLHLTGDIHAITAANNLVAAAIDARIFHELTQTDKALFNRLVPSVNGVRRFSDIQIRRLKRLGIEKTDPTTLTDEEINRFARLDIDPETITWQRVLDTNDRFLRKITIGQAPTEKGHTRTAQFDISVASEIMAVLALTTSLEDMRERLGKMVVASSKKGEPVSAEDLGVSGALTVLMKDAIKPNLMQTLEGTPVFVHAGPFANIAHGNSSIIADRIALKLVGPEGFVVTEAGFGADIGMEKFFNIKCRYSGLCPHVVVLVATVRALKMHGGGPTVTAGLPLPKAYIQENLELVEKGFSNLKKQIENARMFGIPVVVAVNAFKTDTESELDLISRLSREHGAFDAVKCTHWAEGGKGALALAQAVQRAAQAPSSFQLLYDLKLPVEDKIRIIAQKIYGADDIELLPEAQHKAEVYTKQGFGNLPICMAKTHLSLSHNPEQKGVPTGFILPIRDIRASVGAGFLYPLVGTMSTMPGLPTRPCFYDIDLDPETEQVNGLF
Sequence of UniProt Q9ULX3 (Q9ULX3 whole entry, looked up): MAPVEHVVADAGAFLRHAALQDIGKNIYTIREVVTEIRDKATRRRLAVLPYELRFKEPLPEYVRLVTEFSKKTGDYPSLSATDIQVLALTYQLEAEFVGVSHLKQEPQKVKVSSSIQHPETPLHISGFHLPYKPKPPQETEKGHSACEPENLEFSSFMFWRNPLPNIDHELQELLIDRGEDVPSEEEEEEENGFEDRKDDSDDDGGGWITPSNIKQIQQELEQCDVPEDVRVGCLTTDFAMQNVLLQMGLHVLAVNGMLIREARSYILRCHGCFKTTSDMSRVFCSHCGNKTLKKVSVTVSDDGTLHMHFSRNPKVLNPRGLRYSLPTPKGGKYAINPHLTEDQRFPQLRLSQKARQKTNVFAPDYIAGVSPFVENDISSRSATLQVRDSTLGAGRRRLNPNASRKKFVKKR
Sequence of UniProt O60361 (O60361 whole entry, looked up): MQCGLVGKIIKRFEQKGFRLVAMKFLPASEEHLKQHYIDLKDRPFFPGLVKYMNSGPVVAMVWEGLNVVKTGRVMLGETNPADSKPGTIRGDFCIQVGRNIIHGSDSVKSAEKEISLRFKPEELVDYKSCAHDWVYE
Sequence of UniProt Q9BS92 (Q9BS92 whole entry, looked up): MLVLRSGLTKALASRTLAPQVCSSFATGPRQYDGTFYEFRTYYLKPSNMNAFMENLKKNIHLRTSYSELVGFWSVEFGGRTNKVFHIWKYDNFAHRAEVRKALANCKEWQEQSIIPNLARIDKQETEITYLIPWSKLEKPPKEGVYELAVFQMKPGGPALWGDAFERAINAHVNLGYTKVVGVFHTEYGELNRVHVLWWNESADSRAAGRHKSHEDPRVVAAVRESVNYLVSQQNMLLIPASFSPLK
Sequence of UniProt Q16621 (Q16621 whole entry, looked up): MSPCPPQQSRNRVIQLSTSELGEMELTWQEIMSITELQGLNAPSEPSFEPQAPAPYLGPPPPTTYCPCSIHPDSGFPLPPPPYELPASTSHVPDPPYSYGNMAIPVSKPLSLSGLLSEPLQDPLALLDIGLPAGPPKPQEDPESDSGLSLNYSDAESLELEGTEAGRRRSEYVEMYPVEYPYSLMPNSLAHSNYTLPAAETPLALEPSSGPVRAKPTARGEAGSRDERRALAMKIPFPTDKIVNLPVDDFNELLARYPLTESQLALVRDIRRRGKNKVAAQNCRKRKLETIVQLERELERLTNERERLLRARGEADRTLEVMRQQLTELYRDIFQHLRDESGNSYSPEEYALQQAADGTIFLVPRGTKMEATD
Sequence of UniProt Q9Y6R0 (Q9Y6R0 whole entry, looked up): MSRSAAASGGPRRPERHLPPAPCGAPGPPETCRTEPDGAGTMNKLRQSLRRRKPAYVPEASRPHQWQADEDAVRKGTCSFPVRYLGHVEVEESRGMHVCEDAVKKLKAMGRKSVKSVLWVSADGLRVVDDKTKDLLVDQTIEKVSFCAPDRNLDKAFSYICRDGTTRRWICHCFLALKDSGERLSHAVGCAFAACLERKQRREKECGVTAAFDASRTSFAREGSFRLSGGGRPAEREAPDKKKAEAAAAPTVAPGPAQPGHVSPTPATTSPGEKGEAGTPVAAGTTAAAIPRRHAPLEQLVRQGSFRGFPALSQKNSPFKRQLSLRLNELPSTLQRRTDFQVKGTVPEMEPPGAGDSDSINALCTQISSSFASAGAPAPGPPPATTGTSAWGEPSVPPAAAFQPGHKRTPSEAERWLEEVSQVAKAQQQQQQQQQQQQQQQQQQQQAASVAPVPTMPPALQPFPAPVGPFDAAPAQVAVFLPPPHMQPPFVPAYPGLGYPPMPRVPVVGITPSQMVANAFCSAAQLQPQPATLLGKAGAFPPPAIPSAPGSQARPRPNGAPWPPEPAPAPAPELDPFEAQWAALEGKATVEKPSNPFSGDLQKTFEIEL
Sequence of UniProt O75607 (O75607 whole entry, looked up): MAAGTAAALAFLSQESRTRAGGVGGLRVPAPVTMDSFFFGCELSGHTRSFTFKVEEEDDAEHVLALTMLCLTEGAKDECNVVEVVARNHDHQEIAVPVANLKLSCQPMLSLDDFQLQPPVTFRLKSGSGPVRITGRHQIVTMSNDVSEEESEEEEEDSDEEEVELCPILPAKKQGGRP
Sequence of UniProt O15118 (O15118 whole entry, looked up): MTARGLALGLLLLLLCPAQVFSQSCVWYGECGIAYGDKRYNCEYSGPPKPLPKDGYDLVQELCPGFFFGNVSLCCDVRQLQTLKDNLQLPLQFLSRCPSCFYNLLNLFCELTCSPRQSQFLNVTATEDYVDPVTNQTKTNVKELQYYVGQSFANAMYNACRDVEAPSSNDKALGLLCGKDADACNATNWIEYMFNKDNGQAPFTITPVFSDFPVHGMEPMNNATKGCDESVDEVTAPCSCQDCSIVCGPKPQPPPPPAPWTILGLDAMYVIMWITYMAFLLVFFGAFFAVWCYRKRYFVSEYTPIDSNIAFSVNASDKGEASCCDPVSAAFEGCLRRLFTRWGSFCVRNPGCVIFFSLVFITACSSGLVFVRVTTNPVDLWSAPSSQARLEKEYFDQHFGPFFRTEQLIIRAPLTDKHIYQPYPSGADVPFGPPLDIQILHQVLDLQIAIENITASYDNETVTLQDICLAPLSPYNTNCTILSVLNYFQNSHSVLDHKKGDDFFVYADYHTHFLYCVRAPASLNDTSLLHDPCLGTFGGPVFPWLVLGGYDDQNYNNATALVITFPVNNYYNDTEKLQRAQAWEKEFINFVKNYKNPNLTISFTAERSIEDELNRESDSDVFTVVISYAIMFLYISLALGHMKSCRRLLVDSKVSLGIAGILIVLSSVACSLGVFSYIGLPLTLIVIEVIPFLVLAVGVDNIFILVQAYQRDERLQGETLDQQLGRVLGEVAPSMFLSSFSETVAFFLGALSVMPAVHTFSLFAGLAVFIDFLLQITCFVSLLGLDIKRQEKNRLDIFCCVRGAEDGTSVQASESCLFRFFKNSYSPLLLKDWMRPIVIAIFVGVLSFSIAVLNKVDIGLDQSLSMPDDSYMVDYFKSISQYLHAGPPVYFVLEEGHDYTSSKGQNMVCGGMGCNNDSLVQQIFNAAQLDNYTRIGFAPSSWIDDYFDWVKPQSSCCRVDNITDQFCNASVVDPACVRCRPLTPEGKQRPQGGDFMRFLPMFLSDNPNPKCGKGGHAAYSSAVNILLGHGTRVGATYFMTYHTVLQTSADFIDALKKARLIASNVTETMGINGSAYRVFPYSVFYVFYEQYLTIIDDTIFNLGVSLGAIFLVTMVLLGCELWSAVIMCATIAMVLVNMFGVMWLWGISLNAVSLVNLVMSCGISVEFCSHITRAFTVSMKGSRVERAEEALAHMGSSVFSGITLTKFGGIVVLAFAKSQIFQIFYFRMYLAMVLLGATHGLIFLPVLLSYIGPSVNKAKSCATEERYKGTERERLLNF
Sequence of UniProt O43913 (O43913 whole entry, looked up): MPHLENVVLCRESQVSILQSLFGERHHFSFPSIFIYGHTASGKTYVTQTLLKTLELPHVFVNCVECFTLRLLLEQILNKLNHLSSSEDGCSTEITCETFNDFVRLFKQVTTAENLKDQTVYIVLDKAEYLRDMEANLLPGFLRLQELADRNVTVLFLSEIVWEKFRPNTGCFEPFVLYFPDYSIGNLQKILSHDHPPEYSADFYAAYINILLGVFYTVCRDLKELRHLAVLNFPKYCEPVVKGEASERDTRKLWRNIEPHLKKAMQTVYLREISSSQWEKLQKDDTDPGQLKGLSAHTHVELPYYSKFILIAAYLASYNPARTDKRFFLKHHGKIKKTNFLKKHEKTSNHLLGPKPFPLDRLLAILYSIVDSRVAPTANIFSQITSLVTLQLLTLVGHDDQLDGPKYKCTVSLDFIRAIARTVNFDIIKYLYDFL

Row | Target | log2 fold change [1] | log2 fold change [2] | log2 fold change [3] | log2 fold change [4] | log2 fold change [5] | log2 fold change [6] | log2 fold change [7] | log2 fold change [8] | log2 fold change [9] | log2 fold change [10]
1 | NCOA7 (UniProt Q8NI08) | -0.003 | -0.17 | 0.012 | -0.034 | 0.091 | -0.238 (active) | -0.052 | 0.031 | 0.082 | -0.037
2 | MRPS22 (UniProt P82650) | -0.014 | 0.037 | 0.086 | 0.055 | 0.043 | 0.008 | 0.004 | 0.081 | 0.002 | -0.258 (active)
3 | MRPS25 (UniProt P82663) | -0.018 | -0.082 | -0.103 | 0.165 | 0.009 | -0.109 | 0.017 | 0.121 | -0.083 | -0.438 (active)
4 | NCL (UniProt P19338) | -0.136 | 0.12 | -0.59 | 0.428 | -0.162 | 0.315 | 0.064 | 0.075 | 0.254 | -0.19
5 | NEK3 (UniProt P51956) | -0.086 | 0.08 | 0.19 | -0.19 | -0.032 | 0.103 | 0.083 | 0.05 | -0.014 | -0.006
6 | NUP107 (UniProt P57740) | 0.101 | -0.067 | -0.083 | -0.062 | 0.031 | -0.229 | 0.028 | 0.093 | 0.11 | -0.018
7 | NPC1 (UniProt O15118) | 0.016 | -0.132 | 0.024 | -0.102 | 0.043 | 0.015 | -0.04 | -0.038 | -0.087 | -0.148
8 | NUDCD2 (UniProt Q8WVJ2) | 0.049 | -0.02 | 0.1 | -0.077 | 0.004 | -0.042 | 0.149 | 0.073 | -0.049 | -0.12
9 | MON1A (UniProt Q86VX9) | 0.049 | -0.559 (active) | 0.057 | – | -0.012 | 0.116 | -0.111 | 0.011 | 0.045 | -0.153
10 | NOB1 (UniProt Q9ULX3) | 0.012 | -0.142 | -0.033 | 0.15 | -0.046 | 0.019 | -0.067 | 0.113 | 0 | -0.038
11 | NIPSNAP3B (UniProt Q9BS92) | 0.03 | 0.053 | – | 0.015 | -0.18 | 0.082 | -0.045 | 0.039 | -0.102 | –
12 | MORC3 (UniProt Q14149) | 0.058 | 0.052 | 0.197 | -0.106 | 0.106 | -0.017 | 0.185 | 0.122 | -0.067 | 0.041
13 | NMNAT1 (UniProt Q9HAN9) | -0.053 | -0.016 | -0.435 | 0.164 | -0.046 | 0.132 | 0.024 | -0.056 | 0.296 | -0.212
14 | NME2P1 (UniProt O60361) | -0.093 | -0.066 | -0.114 | 0.079 | – | -0.346 | -0.012 | – | 0.27 | -0.119
15 | MLST8 (UniProt Q9BVC4) | -0.07 | -0.12 | 0.014 | 0.089 | 0.067 | – | 0.006 | 0.079 | 0.042 | –
16 | MTHFD1 (UniProt P11586) | 0.101 | -0.15 | 0.107 | -0.003 | 0.016 | -0.077 | -0.054 | 0.054 | -0.053 | -0.021

Row | Target | log2 fold change [1] | log2 fold change [2] | log2 fold change [3] | log2 fold change [4] | log2 fold change [5] | log2 fold change [6] | log2 fold change [7] | log2 fold change [8] | log2 fold change [9] | log2 fold change [10]
17 | NOSIP (UniProt Q9Y314) | 0.108 | 0.329 | -0.08 | -0.03 | 0.118 | -0.118 | 0.191 | 0.257 | -0.113 | 0.133
18 | NARS2 (UniProt Q96I59) | 0.038 | -0.099 | 0.125 | -0.061 | 0.037 | 0.02 | -0.051 | -0.028 | -0.009 | -0.401 (active)
19 | MSTO1 (UniProt Q9BUK6) | -0.014 | -0.081 | 0.09 | 0.025 | 0.009 | -0.003 | 0.02 | 0.009 | 0.027 | -0.053
20 | OSBPL3 (UniProt Q9H4L5) | 0.245 | -0.017 | -0.416 | 0.572 | -0.098 | – | 0.198 | 0.063 | 0.189 | -0.36
21 | NRDC isoform 2 (UniProt O43847) | 0.034 | -0.065 | 0.054 | -0.034 | 0.008 | -0.029 | 0.02 | 0.089 | -0.036 | -0.022
22 | MRPS16 (UniProt Q9Y3D3) | 0.061 | 0.014 | 0.028 | 0.159 | – | -0.031 | 0.05 | – | 0.001 | -0.266
23 | NCK1 (UniProt P16333) | -0.077 | -0.449 | 0.171 | 0.162 | -0.135 | – | 0.061 | 0.076 | -0.008 | -0.173
24 | NPM3 (UniProt O75607) | -0.125 | 0.001 | – | -0.043 | 0.022 | 0.109 | -0.034 | -0.011 | 0.024 | 0.022
25 | NFE2 (UniProt Q16621) | -0.006 | -0.052 | -0.001 | -0.031 | 0.008 | -0.091 | 0.077 | -0.015 | 0.049 | 0.033
26 | PAAF1 (UniProt Q9BRP4) | -0.003 | -0.003 | 0.078 | -0.071 | 0 | -0.035 | -0.042 | 0.018 | -0.022 | 0.047
27 | MT-ND4 (UniProt P03905) | -0.107 | 0.008 | 0.052 | -0.148 | 0.079 | -0.104 | 0.06 | -0.066 | 0 | 0.118
28 | ORC5 (UniProt O43913) | 0.166 | -0.766 (active) | – | 0.008 | 0.074 | -0.226 | -0.007 | 0.135 | -0.104 | -0.152
29 | NUMBL (UniProt Q9Y6R0) | 0.13 | -0.021 | 0.056 | 0.044 | 0.07 | -0.025 | – | 0.108 | 0.109 | -0.187
30 | MRPS21 (UniProt P82921) | 0.146 | -0.128 | 0.07 | 0.209 | 0.155 | – | 0.004 | 0.16 | 0.037 | -0.239
31 | MRPS35 (UniProt P82673) | 0.004 | -0.043 | 0.016 | 0.166 | 0.016 | -0.039 | 0.032 | 0.101 | 0.005 | -0.277 (active)
